Results published in PubChem BioAssay AID628 (Vanderbilt High Throughput Screening Facility, 2007).
Screen size: about 64,000 compounds; about 2,200 (3.4%) were called active. For the sample, actives were picked, then their nearest neighbours and some compounds at random. Values without a mark were called inactive.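 Rule for the calls: active = calcium fluorescence response, raw or row-and-column corrected B-score, differing from the plate sample mean either way at a set confidence level, mostly lower; inactive = the rest.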

The compounds below were run against Muscarinic acetylcholine receptor M1 (Rattus norvegicus) (UniProt P08482) (assay: blocks the rat M1 muscarinic receptor response to acetylcholine (AID 628)). Conditions: CHO-M1 cells, Fluo-4 calcium, ACh EC80 antagonist mode; at 10 µM; stronger effect = lower value.
Chain of Muscarinic acetylcholine receptor M1 (Rattus norvegicus) (P08482 whole entry, looked up): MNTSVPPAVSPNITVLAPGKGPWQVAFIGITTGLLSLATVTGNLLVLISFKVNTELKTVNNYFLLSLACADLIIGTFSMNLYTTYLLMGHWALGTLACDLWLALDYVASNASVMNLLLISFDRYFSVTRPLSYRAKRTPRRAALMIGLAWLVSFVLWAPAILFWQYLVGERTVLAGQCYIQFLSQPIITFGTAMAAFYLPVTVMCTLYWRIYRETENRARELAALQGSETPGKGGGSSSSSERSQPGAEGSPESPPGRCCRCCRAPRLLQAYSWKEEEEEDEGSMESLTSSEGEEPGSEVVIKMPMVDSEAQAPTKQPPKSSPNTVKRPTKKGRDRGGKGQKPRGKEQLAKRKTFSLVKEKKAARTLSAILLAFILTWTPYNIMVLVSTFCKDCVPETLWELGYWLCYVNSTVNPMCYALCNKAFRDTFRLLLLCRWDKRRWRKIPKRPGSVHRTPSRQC

SMILES	B-score
Cn1cccc1C(=O)NC(=O)COC(=O)Cc1coc2ccc3ccccc3c12	-0.0274
COc1cccc(-n2cc(C(=O)O)c3ccccc3c2=O)c1	1.31
CC1(C)CN=C(N2CCN(c3ncnc4sc5c(c34)CCCC5)CC2)S1	-3.91 (active)
O=C(Nc1cccc(C(=O)N2CCCC2)c1)c1ccccc1	0.0406
O=C(C(c1ccccc1)c1ccccc1)N1CCN(CC(O)COc2ccccc2)CC1 (stereo unspecified)	-2.34 (active)
O=c1c(-c2ccccc2)coc2c(CN3CCOCC3)c(O)ccc12	-0.686
Cc1n[nH]c(C)c1S(=O)(=O)N1CCCC(C(=O)NCC2COc3ccccc3O2)C1 (stereo unspecified)	0.422
CC(=O)N1CCN(c2cccc(C)c2C)CC1	0.482
COC(=O)COc1ccc(S(=O)(=O)N2CCOCC2)cc1	0.524
Cc1ccc(NC(=O)C2CC(c3ccc(F)cc3)=NO2)cc1 (stereo unspecified)	0.326
CCCCOC(=O)c1[nH]c(C)c(C(=O)OC)c1C	1.78 (active)
Cc1cc(NC(=O)COc2ccc(Cl)cc2Cl)n(CCC#N)n1	-0.163
Cc1ccc(-c2noc(CN3CCN(Cc4ccccc4)CC3)n2)cc1	-0.779
COc1cc2cc(CN(CCN3CCCC3)C(=O)Nc3ccccc3Cl)c(=O)[nH]c2cc1OC	-0.424
CCCN1CCN(CCCNC(=O)CN2C(=O)COc3ccccc32)CC1	0.138
CCOc1ccc(C(=O)Nc2ccncc2)cc1	0.109
COc1cccc(OCC(O)CN2CCN(CCO)CC2)c1 (stereo unspecified)	-0.234
O=C(Cc1cccs1)N1CCCC(c2nc(-c3ccc(S(=O)(=O)N4CCCC4)cc3)no2)C1 (stereo unspecified)	-2.63 (active)
CCN1CCCC1CNc1ncnc2c1[nH]c1ccc(F)cc12 (stereo unspecified)	0.215
CN(C)CCCNc1c2c(c(C#N)c3nc4ccccc4n13)CCC2	-3.92 (active)
COC(=O)c1ccc(NC(=O)C(C)N2C(=O)c3ccccc3C2=O)cc1 (stereo unspecified)	0.608
Cc1ccc(S(=O)(=O)Cn2nnnc2CN2CCN(Cc3ccc4c(c3)OCO4)CC2)cc1	-0.838
O=C1CCCC2=C1C(c1cccs1)n1nc(SCc3ccccc3)nc1N2 (stereo unspecified)	1.97
CCOc1ccccc1NC(=O)C1CCC(CNc2c(N3CCOCC3)c(=O)c2=O)CC1 (stereo unspecified)	0.744

SMILES	B-score
C=C(C)Cn1c(N2CCCC2)nc2c1c(=O)[nH]c(=O)n2C	-2.42 (active)
COc1cc(C2C(C(=O)Nc3ccc(F)cc3)=C(C)Nc3nc(CCCO)nn32)cc(OC)c1OC (stereo unspecified)	0.464
O=S(=O)(O)c1nc2ccccc2n1Cc1ccc(Cl)cc1Cl	0.452
CC(C)OCCCNc1ncnc2c1[nH]c1ccc(F)cc12	-5.34 (active)
O=C(c1cccc(S(=O)(=O)N2CCOCC2)c1)N1CCOCC1	0.238
CCOC(=O)CNC(=O)CSc1nnnn1-c1cc(C)ccc1C	0.408
Cc1ccc2nc(NC3=NCN(CCc4ccccc4)CN3)nc(C)c2c1	-5.98 (active)
COc1ccc(OCC(=O)N2CCOCC2)cc1	-0.0545
Cc1ccc(NC(=O)N2CCC(C(=O)NCc3ccc(F)cc3)CC2)cc1	0.137
COc1ccc(F)cc1S(=O)(=O)Nc1ccc2c(c1)OCO2	0.86
COc1ccc(S(=O)(=O)Nc2ccc(S(=O)(=O)N3CCCCC3)cc2)cc1OC	0.8
CCC(=O)c1ccc(OCC(O)CN2CC(C)OC(C)C2)cc1 (stereo unspecified)	0.0196
CC1CCCC(C)N1CCCNC(=O)c1cc2c(=O)n(C)c3ccccc3c2n1C (stereo unspecified)	-3.75 (active)
C(=N\n1cnnc1)/c1cccnc1	-0.0308
C/C(CC(O)(/C=N/O)c1ccccc1)=N\O (stereo unspecified)	0.581
CCCN1CC=C2C(C#N)=C(N)C(C#N)(C#N)C(c3cc(OC)ccc3OC)C2C1 (stereo unspecified)	-2.33 (active)
O=C(Nc1nnc(-c2ccc(Cl)cc2)o1)c1ccccc1Br	0.257
CC1Cc2nc(SCC(=O)Nc3ccccc3F)n(C)c(=O)c2S1 (stereo unspecified)	-0.851
CCOC(=O)C1CCCN(C(=O)C2CCN(c3nnc(-n4cccc4)s3)CC2)C1 (stereo unspecified)	-0.147
CCCCN=C(N)/C(C(=O)OCC)=C(\O)c1ccc(OC)cc1	0.0185
Cc1nc2c(-c3ccc(F)cc3)c(C)nn2c(C)c1CCC(=O)N1CCN(c2ccccn2)CC1	-2.78 (active)
Cn1c(SCc2nc3ccccc3s2)nnc1-c1ccc2c(c1)OCO2	0.0691
CCn1cc(NC(=O)Nc2ccc(OC)c(OC)c2)c(C(N)=O)n1	-0.416
COc1cc(-c2noc(C3CCCN(S(=O)(=O)c4cccc(Cl)c4)C3)n2)cc(OC)c1OC (stereo unspecified)	0.77

SMILES	B-score
CCc1ccccc1NC(=O)CSc1nnc([C@@H](NC(=O)OC(C)(C)C)C(C)CC)o1 (stereo partly specified)	-0.00145
COC(=O)Nc1ccc(S(=O)(=O)N(C)CC(F)(F)C(F)F)cc1	0.467
O=C(CSc1nc2ccccc2[nH]1)c1cccs1	0.722
CC(=O)Nn1cc2c(=O)n(C)c(=O)n(C)c2c1	0.526
CCOC(=O)C1CCN(C(=O)C2CCN(S(=O)(=O)N3CCCC3)CC2)CC1	-0.822
O=C(c1cnn2ccccc12)N1CCc2ccccc21	-0.297
N=c1c2c3c(sc2ncn1N)CCCCC3	1.08
Cc1cc(NCc2ccco2)n2c(nc3ccccc32)c1C#N	0.838
COc1cc(-c2nn3c(-c4cccc(C)c4)nnc3s2)cc(OC)c1OC	0.799
CN(CCCC(=O)Nc1nccs1)S(=O)(=O)c1ccc(Cl)cc1	0.248
COC(=O)c1sc(=S)n(-c2ccccc2)c1N	0.339
O=c1c2c(nc3n1CCCCC3)sc1c(O)cccc12	-0.992
Cc1ccc(-c2noc(CCC(=O)Nc3ccccc3N3CCN(C)CC3)n2)cc1	-3.17 (active)
O=C(Nc1ccncc1)c1cc2ccccc2o1	1.08
CCOC(=O)c1c(C)[nH]c(C(=O)COc2ccc3c(c2)OCO3)c1C	-0.104
Cc1ccc(C(c2sc3nc(C)nn3c2O)N2CCN(c3ccccc3)CC2)cc1 (stereo unspecified)	0.39
O=S(=O)(O)c1nc2ccccc2n1Cc1ccc(Cl)cc1	0.456
COc1ccccc1CNC(=O)C1CCN(S(C)(=O)=O)CC1	0.445
N#CCCN1CCN(S(=O)(=O)c2ccc(S(=O)(=O)N3CCCC3)cc2)CC1	-0.0175
COc1ccc(NC(=O)Nc2cccc3cccnc23)cc1	-0.447
COc1ccc(S(=O)(=O)Nc2ccc3c(c2)OCO3)cc1Cl	-4.67 (active)
O=C(c1ccccc1)c1ccc(OC(=O)N2CCCC2)cc1	-0.578
COc1ccc(S(=O)(=O)NC(CC(=O)NCc2ccccc2OC)c2ccco2)cc1 (stereo unspecified)	-0.297
N#Cc1c2c(c(N3CCN(CCO)CC3)n3c1nc1ccccc13)CCCC2	-0.206

SMILES	B-score
COc1ccc(OC)c(C(=O)c2coc3ccc(OC)cc23)c1	-1.32
COc1ccccc1N(CC(=O)N1CCCCC1)S(=O)(=O)c1ccccc1	-0.874
COC(=O)c1c(NC(=O)CCN2CCOCC2)sc2c1CCCC2	0.415
CCn1c(=N)n(CC(=O)c2cccc(OC)c2)c2ccccc21	-6.64 (active)
Cc1ccc(C)c(NC(=O)CSc2nnc(Cc3cccn3C)n2-c2ccc(F)cc2)c1	0.873
CNC(=O)CSc1nnnn1-c1ccc(C)cc1C	-0.461
O=c1ccc2cc(S(=O)(=O)N3CCN(c4ccccc4)CC3)ccc2o1	3.23 (active)
CC(=O)NCC(=O)N(C)C(C(=O)Nc1ccc2c(c1)OCCO2)c1ccccc1 (stereo unspecified)	0.158
Cn1nc(-c2ccc(Cl)cc2)c2cc(C(=O)NCc3ccco3)sc21	0.443
Cc1ccccc1Cn1c(=O)[nH]c2ccccc21	-1.7
COc1ccc(N2C(=O)CC(N3CCC(C(N)=O)CC3)C2=O)cc1 (stereo unspecified)	-0.21
COc1ccc(-c2nn3c(-c4ccccc4)nnc3s2)cc1OC	-1.59
CSCCC(NC(N)=O)C(=O)N(C)CC(=O)Nc1ccc(C)cc1 (stereo unspecified)	-0.414
CCn1c(SCC(=O)Nc2cc(C)ccc2C)nnc1-c1cnccn1	0.583
O=C(NC1=NCCS1)c1ccc(Cl)s1	-2.35 (active)
Cn1c(=O)c2c(nc(Br)n2CCSc2nc3ccccc3o2)n(C)c1=O	0.536
C1=C(N2CCOCC2)/C(=C/c2nc3ccccc3[nH]2)CC1	0.998
O=C(Nc1cccnc1)c1noc2c1CCCCC2	2.01 (active)
O=C(CSc1nc2[nH]ncc2c(=O)n1-c1ccccc1)N1CCCc2ccccc21	0.281
CN(CC(=O)NC1CCCCC1)S(=O)(=O)c1ccc(Br)s1	-1.64
Cn1c(=O)[nH]c(=O)c2c1nc(N1CCN(CCO)CC1)n2CCSc1nc2ccccc2s1	-0.514
CCOC(=O)c1c(C)[nH]c(C(=O)NCc2ccccc2OC)c1C	-0.312
Cc1cc2c(cc1C)NC(c1ccccn1)C1=C(CC(C)(C)CC1=O)N2 (stereo unspecified)	2.52 (active)
Cc1ccc(-c2csc3nnc(SCC(=O)NCc4ccco4)n23)cc1	-10.4 (active)
